# Test results published in publication PMC5540273 (PLoS ONE, 2017).
# Where “and” joins values, the source holds several entries; their conditions need not be identical. Equal entries are not always repeated. Where two headings read alike, the source gives them in different places.
# How the values were obtained:
# [1] = tested on: TSSK3; settings: concentration: 1 μM, replicates: in singlicate, n = 1
# [2] = tested on: TTK; settings: concentration: 1 μM, replicates: in singlicate; n = 1
# [3] = tested on: TXK; settings: concentration: 1 μM, replicates: in singlicate, n = 1
# [4] = tested on: TYK2(JH1domain-catalytic); settings: concentration: 1 μM, replicates: in singlicate, n = 1
# [5] = tested on: TYK2(JH2domain-pseudokinase); settings: concentration: 1 μM, replicates: in singlicate, n = 1
# [6] = tested on: TYRO3; settings: concentration: 1 μM, replicates: in singlicate, n = 1
# [7] = tested on: ULK1; settings: concentration: 1 μM, replicates: in singlicate, n = 1
# [8] = tested on: ULK2; settings: concentration: 1 μM, replicates: in singlicate; n = 1
# [9] = tested on: ULK3; settings: concentration: 1 μM, replicates: in singlicate, n = 1
# [10] = tested on: T1, VEGFR2; settings: concentration: 1 μM, replicates: in singlicate, n = 1
# T1 construct: gene KDR
# [11] = tested on: T2, VPS34; settings: concentration: 1 μM, replicates: in singlicate, n = 1
# T2 construct: gene PIK3C3
# [12] = tested on: VRK2; settings: concentration: 1 μM, replicates: in singlicate, n = 1
# [13] = tested on: WEE1; settings: concentration: 1 μM, replicates: in singlicate, n = 1
# [14] = tested on: WEE2; settings: concentration: 1 μM, replicates: in singlicate; n = 1
# [15] = tested on: WNK1; settings: concentration: 1 μM, replicates: in singlicate, n = 1
# [16] = tested on: WNK2; settings: concentration: 1 μM, replicates: in singlicate, n = 1
# [17] = tested on: WNK3; settings: concentration: 1 μM, replicates: in singlicate, n = 1
# [18] = tested on: WNK4; settings: concentration: 1 μM, replicates: in singlicate, n = 1
# [19] = tested on: T3, YANK1; settings: concentration: 1 μM, replicates: in singlicate, n = 1
# T3 construct: gene STK32A
# [20] = tested on: T4, YANK2; settings: concentration: 1 μM, replicates: in singlicate, n = 1
# T4 construct: gene STK32B
# 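Also: KINOMEscan kinase panel screen.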
structure (smiles),measurement,setting,value
CC(C)(C)n1cnc2c(N)ncnc21 [SKF-97359],%Inh,[1],45%
same,%Inh,[2],0%
same,%Inh,[3],0%
same,%Inh,[4],21%
same,%Inh,[5],1%
same,%Inh,[6],0%
same,%Inh,[7],0%
same,%Inh,[8],0%
same,%Inh,[9],0%
same,%Inh,[10],0%
same,%Inh,[11],15%
same,%Inh,[12],100%
same,%Inh,[13],0%
same,%Inh,[14],12%
same,%Inh,[15],0%
same,%Inh,[16],25%
same,%Inh,[17],40%
same,%Inh,[18],0%
same,%Inh,[19],0%
same,%Inh,[20],0%
COc1cc2ncn(-c3cc(OCc4sccc4Cl)c(C(N)=O)s3)c2cc1OC [GSK448459],%Inh,[1],10%
same,%Inh,[2],5%
same,%Inh,[3],0%
same,%Inh,[4],22%
same,%Inh,[5],19%
same,%Inh,[6],0%
same,%Inh,[7],17%
same,%Inh,[8],0%
same,%Inh,[9],19%
same,%Inh,[10],0%
same,%Inh,[11],60%
same,%Inh,[12],5%
same,%Inh,[13],4%
same,%Inh,[14],5%
same,%Inh,[15],19%
same,%Inh,[16],45%
same,%Inh,[17],60%
same,%Inh,[18],31%
same,%Inh,[19],11%
same,%Inh,[20],0%
NS(=O)(=O)c1cccc(-c2ccc3ncc(N4CCOCC4)nc3c2)c1 [GSK1535721],%Inh,[1],6%
same,%Inh,[2],6%
same,%Inh,[3],0%
same,%Inh,[4],0%
same,%Inh,[5],31%
same,%Inh,[6],0%
same,%Inh,[7],0%
same,%Inh,[8],0%
same,%Inh,[9],2%
same,%Inh,[10],10%
same,%Inh,[11],87%
same,%Inh,[12],8%
same,%Inh,[13],5%
same,%Inh,[14],8%
same,%Inh,[15],0%
same,%Inh,[16],0%
same,%Inh,[17],24%
same,%Inh,[18],16%
same,%Inh,[19],2%
same,%Inh,[20],3%
COc1ccc(COc2cc(-n3cnc4ccccc43)sc2C(N)=O)cc1 [GSK1024304],%Inh,[1],17%
same,%Inh,[2],6%
same,%Inh,[3],20%
same,%Inh,[4],4%
same,%Inh,[5],0%
same,%Inh,[6],0%
same,%Inh,[7],15%
same,%Inh,[8],0%
same,%Inh,[9],0%
same,%Inh,[10],0%
same,%Inh,[11],40%
same,%Inh,[12],0%
same,%Inh,[13],0%
same,%Inh,[14],2%
same,%Inh,[15],0%
same,%Inh,[16],0%
same,%Inh,[17],12%
same,%Inh,[18],13%
same,%Inh,[19],6%
same,%Inh,[20],0%
CC(C)(CN)c1nc(-c2ccc(Cl)c(O)c2)c(-c2ccncc2)[nH]1.O=C(O)C(F)(F)F [SB-477794],%Inh,[1]; 1 µM,6% and 16%
same,%Inh,[2],0%
same,%Inh,[3]; 1 µM,100% and 96.2%
same,%Inh,[4]; 1 µM,59% and 16%
same,%Inh,[5]; 1 µM,73% and 41%
same,%Inh,[6]; 1 µM,12% and 34%
same,%Inh,[7]; 1 µM,19% and 0%
same,%Inh,[8],0%
same,%Inh,[9]; 1 µM,16% and 2%
same,%Inh,[10]; 1 µM,86% and 83%
same,%Inh,[11]; 1 µM,0% and 48%
same,%Inh,[12]; 1 µM,41% and 42%
same,%Inh,[13]; 1 µM,8% and 7%
same,%Inh,[14],0%
same,%Inh,[15]; 1 µM,16% and 0%
same,%Inh,[16]; 1 µM,1% and 9%
same,%Inh,[17]; 1 µM,52% and 39%
same,%Inh,[18]; 1 µM,47% and 49%
same,%Inh,[19]; 1 µM,95.3% and 93.8%
same,%Inh,[20]; 1 µM,93.6% and 94%
O=C(Nc1n[nH]c2cc(-c3cccc(F)c3)ccc12)C1CC1 [SB-735464],%Inh,[1],9%
same,%Inh,[2],21%
same,%Inh,[3],14%
same,%Inh,[4],1%
same,%Inh,[5],10%
same,%Inh,[6],0%
same,%Inh,[7],2%
same,%Inh,[8],12%
same,%Inh,[9],29%
same,%Inh,[10],12%
same,%Inh,[11],0%
same,%Inh,[12],23%
same,%Inh,[13],0%
same,%Inh,[14],4%
same,%Inh,[15],28%
same,%Inh,[16],0%
same,%Inh,[17],36%
same,%Inh,[18],22%
same,%Inh,[19],0%
same,%Inh,[20],0%
Cc1nnc(-c2ccc3ncc(-c4ccc(S(C)=O)cc4)n3c2)o1 (centres unmarked),%Inh,[1],0%
same,%Inh,[2],0%
same,%Inh,[3],0%
same,%Inh,[4],5%
same,%Inh,[5],2%
same,%Inh,[6],9%
same,%Inh,[7],2%
same,%Inh,[8],18%
same,%Inh,[9],5%
same,%Inh,[10],0%
same,%Inh,[11],27%
same,%Inh,[12],0%
same,%Inh,[13],0%
same,%Inh,[14],13%
same,%Inh,[15],0%
same,%Inh,[16],1%
same,%Inh,[17],0%
same,%Inh,[18],7%
same,%Inh,[19],0%
same,%Inh,[20],0%
Nc1nccc(-c2c(-c3ccc(F)cc3)ncn2C2CCN(CC(F)(F)F)CC2)n1 [SB-236560],%Inh,[1],67%
same,%Inh,[2],0%
same,%Inh,[3],0%
same,%Inh,[4],14%
same,%Inh,[5],82%
same,%Inh,[6],0%
same,%Inh,[7],0%
same,%Inh,[8],30%
same,%Inh,[9],10%
same,%Inh,[10],0%
same,%Inh,[11],58%
same,%Inh,[12],31%
same,%Inh,[13],0%
same,%Inh,[14],0%
same,%Inh,[15],0%
same,%Inh,[16],17%
same,%Inh,[17],35%
same,%Inh,[18],0%
same,%Inh,[19],22%
same,%Inh,[20],0%
COc1ccc(Nc2nccc(N3CCC(NC(=O)Nc4cc(C)ccc4C)C3)n2)cc1 (centres unmarked) [GSK1379741],%Inh,[1],9%
same,%Inh,[2],0%
same,%Inh,[3],0%
same,%Inh,[4],0%
same,%Inh,[5],23%
same,%Inh,[6],0%
same,%Inh,[7],15%
same,%Inh,[8],0%
same,%Inh,[9],12%
same,%Inh,[10],0%
same,%Inh,[11],0%
same,%Inh,[12],0%
same,%Inh,[13],14%
same,%Inh,[14],0%
same,%Inh,[15],7%
same,%Inh,[16],59%
same,%Inh,[17],18%
same,%Inh,[18],40%
same,%Inh,[19],0%
same,%Inh,[20],0%
O=C(NOCC1CC1)c1ccc(F)c(F)c1Nc1ccc(I)cc1Cl,%Inh,[1],0%
same,%Inh,[2],0%
same,%Inh,[3],0%
same,%Inh,[4],0%
same,%Inh,[5],0%
same,%Inh,[6],0%
same,%Inh,[7],0%
same,%Inh,[8],0%
same,%Inh,[9],0%
same,%Inh,[10],0%
same,%Inh,[11],0%
same,%Inh,[12],0%
same,%Inh,[13],0%
same,%Inh,[14],0%
same,%Inh,[15],0%
same,%Inh,[16],0%
same,%Inh,[17],0%
same,%Inh,[18],0%
same,%Inh,[19],6%
same,%Inh,[20],0%
